Growth data for seven compounds are collected here from PubChem BioAssay (NCI).

The panel holds about 83,000 compounds, 20% with a hit somewhere; the sample as a whole holds those more often.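 96-well plates, one dose, 48 hours. Percent growth reported; active if below 10.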 Values without a mark were called inactive. Activity calls are given as the source filed them.

Among the test systems are HCT-15 colon; HT29 colon; SNB-75 CNS; SNB-19 CNS; U251 CNS; PC-3 prostate; SK-MEL-5 melanoma; UACC-62 melanoma; LOX IMVI melanoma; SK-MEL-28 melanoma; SK-MEL-2 melanoma; EKVX NSCLC; SN12C renal; UO-31 renal; TK-10 renal; ACHN renal; CAKI-1 renal; A498 renal; CCRF-CEM leukemia; MOLT-4 leukemia.
What all share (experiment): NCI-60 one-dose screen, 48 h (100 = growth as untreated, 0 = no growth, -100 = all killed)
Holding throughout (conditions): 10 µM unless noted

Take `COC(=O)[C@@H](Cc1c[nH]c2ccccc12)NC[C@@H](O)CN1C(=O)/C(=C\c2cc(OC)c(OC)c(OC)c2)c2ccccc21`: the growth is 53.9% with HCT-15 colon; 40.9% with HT29 colon; 58.3% with SNB-75 CNS; 66.2% with SNB-19 CNS; 55.6% with U251 CNS; 46.2% in the assay on PC-3 prostate. Besides, the growth is 59.8% in the assay with SK-MEL-5 melanoma; 49.8% with UACC-62 melanoma; 50.9% in the assay on LOX IMVI melanoma; 85.5% in the assay on SK-MEL-28 melanoma; 58.1% in the assay with SK-MEL-2 melanoma; 85.7% with EKVX NSCLC. Moreover, the growth is 73% in the assay on SN12C renal; 58.3% with UO-31 renal; 101% in the assay with TK-10 renal; 75.5% in the assay with ACHN renal; 73.1% with CAKI-1 renal; 69.5% with A498 renal. Moreover, the growth in the assay on CCRF-CEM leukemia was 20.7%; in the assay with MOLT-4 leukemia, 1.92% (active).

Consider `CN(C)c1ccc(Cc2cc(-c3ccccc3)nn(C/C(=N/O)c3ccccc3)c2=O)cc1`, for which the growth was 50.1% in the assay on HCT-15 colon; 32.9% in the assay with HT29 colon; 72.9% in the assay with SNB-75 CNS; 64.4% in the assay on SNB-19 CNS; 44.3% in the assay with U251 CNS; 30.9% in the assay on PC-3 prostate. The growth with SK-MEL-5 melanoma was 55.8%; with UACC-62 melanoma, 39.3%; in the assay on LOX IMVI melanoma, 53%; with SK-MEL-28 melanoma, 72%; with SK-MEL-2 melanoma it was 67.9%; in the assay on EKVX NSCLC, 49.5%. Also, the growth with SN12C renal is 17.9%; in the assay with UO-31 renal, 36.1%; in the assay on TK-10 renal, 84.5%; with ACHN renal it was 52.8%; in the assay with CAKI-1 renal it was 53.6%; with A498 renal, -3.2% (active). For the same compound, the figures for the growth in the assay on CCRF-CEM leukemia and with MOLT-4 leukemia were 46.6% and 35.1%, respectively.

`CN1/C(=C/C=C/c2n(Cc3ccc4ccccc4c3)c(Cl)c(Cl)[n+]2Cc2ccc3ccccc3c2)Oc2ccccc21`: the growth was -72.9% (active) in the assay on HCT-15 colon; -79.7% (active) in the assay with HT29 colon; -63.6% (active) in the assay with SNB-75 CNS; -96.3% (active) in the assay with SNB-19 CNS; -97.3% (active) in the assay with U251 CNS; -78.4% (active) in the assay on PC-3 prostate. Further, the growth in the assay with SK-MEL-5 melanoma was -99.4% (active); with UACC-62 melanoma, -94.4% (active); with LOX IMVI melanoma it was -93.8% (active); with SK-MEL-28 melanoma, -89.5% (active); with SK-MEL-2 melanoma it was -87.9% (active); in the assay on EKVX NSCLC it was -91.7% (active). The growth with SN12C renal is -92.9% (active); in the assay with UO-31 renal, -93.1% (active); in the assay on TK-10 renal, -90.5% (active); in the assay on ACHN renal, -96.6% (active); in the assay on CAKI-1 renal, -94.1% (active); in the assay on A498 renal, -77.9% (active). The growth is -52.7% (active) in the assay on CCRF-CEM leukemia and 91.1% with MOLT-4 leukemia.

In the case of `Cc1ccc(C(=O)Nc2ccc(CN3CCN(C)CC3)c(C(F)(F)F)c2)cc1C#Cc1cnc(N)c2ccccc12`, the growth is -69.2% (active) in the assay on HCT-15 colon; -12.8% (active) in the assay on HT29 colon; -70.4% (active) with SNB-75 CNS; -66.1% (active) in the assay with SNB-19 CNS; -70.5% (active) with U251 CNS; 3.18% (active) with PC-3 prostate. In addition, the growth with SK-MEL-5 melanoma was -85.4% (active); in the assay with UACC-62 melanoma, 4.11% (active); in the assay on LOX IMVI melanoma, -94.5% (active); in the assay on SK-MEL-28 melanoma, -86% (active); with SK-MEL-2 melanoma, -26.6% (active); with EKVX NSCLC, 36%. In addition, the growth in the assay with SN12C renal was 11.3%; with UO-31 renal, -34.9% (active); in the assay on TK-10 renal it was 29.9%; in the assay with ACHN renal, -91.8% (active); in the assay on CAKI-1 renal, -81.6% (active); in the assay on A498 renal, -32.5% (active). In addition, the figures for the growth with CCRF-CEM leukemia and with MOLT-4 leukemia were -15.7% (active) and -45.2% (active), respectively.

In the case of `COc1ccc2c(c1)C(c1c[nH]c3ccccc13)(c1c[nH]c3ccccc13)CCO2`, the growth in the assay with HCT-15 colon is 41.8%; in the assay on HT29 colon it was 23.8%; in the assay with SNB-75 CNS, 28%; in the assay on SNB-19 CNS, 66.4%; with U251 CNS, 42.2%; in the assay with PC-3 prostate, 31%. The growth was 66.2% with SK-MEL-5 melanoma; 44.9% in the assay on UACC-62 melanoma; 42.6% in the assay with LOX IMVI melanoma; 54.2% in the assay with SK-MEL-28 melanoma; 43.6% in the assay with SK-MEL-2 melanoma; 35% in the assay on EKVX NSCLC. For the same compound, the growth in the assay with SN12C renal is 50.6%; in the assay with UO-31 renal, 26.1%; in the assay with TK-10 renal, 59.7%; with ACHN renal, 45%; in the assay with CAKI-1 renal, 44%; in the assay with A498 renal, 82.9%. Besides, the growth in the assay with CCRF-CEM leukemia was 36.7%; in the assay with MOLT-4 leukemia, 8.7% (active).

`C=C(C)Cn1c(SCC(=O)c2cccs2)nc2sc3c(c2c1=O)CCCC3`: the growth with HCT-15 colon is 22.7%; in the assay on HT29 colon, 38.9%; in the assay on SNB-75 CNS, 62.6%; in the assay with SNB-19 CNS, 45.1%; in the assay on U251 CNS it was 36.3%; in the assay with PC-3 prostate, 48.6%. In addition, the growth is 36.4% in the assay on SK-MEL-5 melanoma; 44.8% with UACC-62 melanoma; 4.51% (active) with LOX IMVI melanoma; 55.3% in the assay on SK-MEL-28 melanoma; 92.3% in the assay on SK-MEL-2 melanoma; 77.1% in the assay on EKVX NSCLC. In addition, the growth in the assay with SN12C renal was 64.5%; in the assay with UO-31 renal it was 58.6%; with TK-10 renal it was 87.5%; in the assay with ACHN renal, 44.3%; in the assay on CAKI-1 renal, 53.8%; with A498 renal it was 72.1%. Further, the results for the growth with CCRF-CEM leukemia and in the assay on MOLT-4 leukemia were 40% and 41.9%, respectively.

Consider `Nc1ncc(-c2ccc3ncnc(N4CCc5ccc(Cl)cc54)c3c2)cn1`, for which the growth in the assay with HCT-15 colon was 7.19% (active); in the assay with HT29 colon, 1.74% (active); in the assay with SNB-75 CNS, -11.6% (active); in the assay with SNB-19 CNS it was 14.1%; with U251 CNS it was 9.31% (active); in the assay on PC-3 prostate it was 8.82% (active). The growth is -52.2% (active) in the assay on SK-MEL-5 melanoma; -23.6% (active) in the assay with UACC-62 melanoma; 1.27% (active) with LOX IMVI melanoma; -6.35% (active) in the assay on SK-MEL-28 melanoma; -53.3% (active) in the assay with SK-MEL-2 melanoma; 2.36% (active) in the assay on EKVX NSCLC. The growth in the assay with SN12C renal was 7.41% (active); in the assay on UO-31 renal, -21.7% (active); in the assay on TK-10 renal, -30.3% (active); in the assay on ACHN renal it was 3.09% (active); in the assay with CAKI-1 renal, 5.95% (active); in the assay with A498 renal it was -55.2% (active). Besides, the growth in the assay with CCRF-CEM leukemia is 4.45% (active); in the assay with MOLT-4 leukemia it was -39% (active).
